The source of these data is ChEMBL document CHEMBL3433997, “St. Jude Leishmania screening dataset” (2016).

Holding throughout (format): functional
For experiment [1], the target named is Solute carrier family 2, facilitated glucose transporter member 1 (Homo sapiens) (UniProt P11166). Put plainly: ST_JUDE_LEISH: Cytotoxicity at 2uM final concentration against transgenic Leishmania Mexicana promastigotes LmGLUT1 that are glucose transport deficient and complemented with the human glucose transporter GLUT1. Activity is measured by DNA content using SYBR green in vitro.
Sequence of Solute carrier family 2, facilitated glucose transporter member 1 (Homo sapiens) (P11166 whole entry): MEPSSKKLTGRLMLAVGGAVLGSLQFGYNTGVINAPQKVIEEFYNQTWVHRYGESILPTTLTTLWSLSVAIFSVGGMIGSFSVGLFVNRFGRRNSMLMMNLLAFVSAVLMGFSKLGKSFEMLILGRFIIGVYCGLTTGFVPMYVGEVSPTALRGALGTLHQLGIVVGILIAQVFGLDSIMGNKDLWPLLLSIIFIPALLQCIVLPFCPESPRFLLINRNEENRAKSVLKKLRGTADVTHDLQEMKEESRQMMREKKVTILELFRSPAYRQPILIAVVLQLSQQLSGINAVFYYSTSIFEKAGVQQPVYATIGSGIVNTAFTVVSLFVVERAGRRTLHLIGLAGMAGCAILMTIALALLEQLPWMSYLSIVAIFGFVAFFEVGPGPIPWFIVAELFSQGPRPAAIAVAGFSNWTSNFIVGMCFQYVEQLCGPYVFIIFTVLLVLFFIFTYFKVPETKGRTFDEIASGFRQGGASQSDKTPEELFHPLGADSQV

Experiment [2] addresses Hexose transporter 1 (Plasmodium falciparum) (UniProt O97467). Kind of experiment: ST_JUDE_LEISH: Cytotoxicity at 2uM final concentration against transgenic Leishmania Mexicana promastigotes LmPfHT that are glucose transport deficient and complemented with the Plasmodium falciparum hexose transporter. Activity is measured by DNA content using SYBR green in vitro.
The target of experiment [3] is Glucose transporter (Leishmania mexicana) (UniProt O61059). Kind of experiment: ST_JUDE_LEISH: Cytotoxicity at 2uM final concentration against transgenic Leishmania Mexicana promastigotes LmGT2 that are glucose transport deficient and complemented with the L. Mexicana glucose transporter 2. Activity is measured by DNA content using SYBR green in vitro.

With `COc1ccc2nccc([C@@H](O)CN3CCC(NCc4cc5cccc(OC)c5o4)CC3)c2c1`, the inhibition (commonly the change of the read-out against control, counted positive when it falls) in experiment [1] is 1.32%; in experiment [2], 3.57%; in experiment [3], -0.75%.

Consider `CC(Oc1ccc(C(=O)c2ccc(F)cc2)cc1)C(=O)N1CCc2ccccc21` (stereo unspecified), for which the inhibition in experiment [1] is -1.44%; in experiment [2], -0.96%; in experiment [3] it was 0.7%.

For `Cn1nccc1C(=O)NCCNCc1cccc(-c2ccc(-c3nc4cc(C(F)(F)F)ccc4[nH]3)s2)c1`, the figures for the inhibition in experiment [1], in experiment [2] and in experiment [3] were 16.3%, 15.5% and 14.6%, respectively.

In the case of `C(=Cc1ccccc1)C=NN=c1cc[nH]c2ccccc12`, the inhibition in experiment [1] was -0.05%; in experiment [2] it was 1.5%; in experiment [3] it was -2.14%.

`CN1CCCN(Cc2ccc(-c3cccc(NC(=O)c4cccc(F)c4)c3)cc2)CC1`: the inhibition in experiment [1] came to 12.9%; in experiment [2], 9.38%; in experiment [3], 7.57%.

For `NC1CCN(c2nc(NCCc3ccc(O)cc3)nc(NCc3ccccc3-c3ccccc3)n2)CC1`, the inhibition in experiment [1] is -0.15%; in experiment [2], 0.54%; in experiment [3] it was 0.38%.

Consider `COc1ccc(Nc2nc(N/N=C/c3ccc(O)cc3)nc(Nc3ccc([N+](=O)[O-])cc3)n2)cc1`, for which the values for the inhibition in experiment [1], in experiment [2] and in experiment [3] were 1.19%, 2.44% and 0.87%, respectively.

As to `CCCCC(=O)Nc1nonc1-c1ccc(OCC)c(OCC)c1`, the inhibition in experiment [1] was -0.29%; in experiment [2], -0.24%; in experiment [3], -4.47%.

With `O=C(Cc1cc(F)cc(F)c1)NC1CCN(c2ccnc3cc(Cl)ccc23)C1` (stereo unspecified), the inhibition in experiment [1] came to 1.93%; in experiment [2], 1.66%; in experiment [3] it was 2.22%.

With `Fc1ccc2[nH]c(-c3ccc(-c4ccc(CNCCN5CCNCC5)cc4)cc3)nc2c1`, the inhibition in experiment [1] was -0.25%; in experiment [2], 1.53%; in experiment [3], 0.99%.

As for `CC(C)COc1ccc(Cl)cc1Cc1nc(-c2nc3cccc(CN4CCN(C)CC4)c3[nH]2)cs1`, the inhibition came out at 0.6% in experiment [1], 0.77% in experiment [2] and 0.67% in experiment [3].

Regarding `COc1ccc(NC(=O)c2ccc(-c3ccc(-c4cccnc4)cc3)c(C)c2)cc1OCCN(C)C`, the inhibition in experiment [1] was found to be 1.47%; in experiment [2] it was 1.09%; in experiment [3], 0.84%.
